# Source: PubChem BioAssay (NCATS)
# Unmarked numbers belong to inactive results. Inconclusive results are not listed. Entries that show only a call come without a potency. The source made the active and inactive calls. Calls come from the whole dose curve; as a rule, active = well fitted curve in the direction sought with a large enough effect; inconclusive = small, poorly fitted or top-dose-only effect, or another doubt; inactive = no such curve, though single readings can be large; an effect the other way counts as inactive or inconclusive.
# What was measured:
# [1] = UWB1.289 Cancer Cell Toxicity qHTS against the NCATS CANVASS Library (AID 1347347); note: nearly all actives have a fitted effect of over 60% in size; note: potency is the fitted concentration of half-maximal effect; for activity change, negative = cytotoxicity: series mostly up to about 38 µM
# Outline: (§1)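 Per well, 1000 cells; exposure 72 h with compound at 11 final concentrations; readout CellTiter-Glo luminescence.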
# [2] = Panc-1005 Cancer Cell Toxicity qHTS against the NCATS CANVASS Library (AID 1347349); note: nearly all actives have a fitted effect of over 60% in size; note: potency is the fitted concentration of half-maximal effect; for activity change, negative = cytotoxicity: series mostly up to about 38 µM
# Outline: as §1
# [3] = HEK-293 Cancer Cell Toxicity qHTS against the NCATS CANVASS Library (AID 1347355); note: nearly all actives have a fitted effect of over 65% in size; note: potency is the fitted concentration of half-maximal effect; for activity change, negative = cytotoxicity: series mostly up to about 46 µM
# Outline: (§2)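 1000 cells/well, 4 h pre-incubation 37 °C/5% CO2; 11-pnt titration; 72 h; CellTiter-Glo 15 min RT, luminescence.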
# [4] = qHTS for Inflammasome Signaling Inhibitors: IL-1-beta AlphaLISA screen against the NCATS CANVASS Library (AID 1347379);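 note: human THP-1 cells primed with LPS then triggered with ATP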;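 for potency: secreted IL-1B measured as AlphaLISA emission at 615 nm; potency is the fitted concentration of half-maximal effect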
# Outline: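 THP-1, 1 hr compound pre-incubation, then LPS 250 ng/mL + ATP 1.25 mM (final); 16 hr total with compound; IL-1B AlphaLISA, ex 680/em 615 nm; 11-point qHTS, up to 57.5 uM final.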
# [5] = HPAF-II Cancer Cell Toxicity qHTS against the NCATS CANVASS Library (AID 1347346); note: nearly all actives have a fitted effect of over 55% in size; note: potency is the fitted concentration of half-maximal effect; for activity change, negative = cytotoxicity: series mostly up to about 38 µM
# Outline: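 1000 HPAF-II cells/well; 4 h pre-incubation; 11-pnt compound titration; 72 h, 37 degrees C/5% CO2; CellTiter-Glo, 15 min RT; luminescence read.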
# [6] = DH5-alpha competent E. coli microbial cell viability qHTS against the NCATS CANVASS Library (AID 1347377); conditions: outcome: dose series up to 46.1 µM unless noted
# Outline: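 Luminescent ATP read-out (BacTiter-Glo, 20 min RT) after overnight 37C culture of DH5-alpha E. coli with compounds; daunomycin control at 0.2 nM–9.2 uM final.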
# [7] = qHTS for inhibitors of ER calcium dysfunction: SERCaMP assay screened against the NCATS CANVASS Library (AID 1347393); note: nearly all actives have a fitted effect of over 40% in size; note: potency is the fitted concentration of half-maximal effect
# Outline: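 Thapsigargin-induced ER calcium depletion drives GLuc-SERCaMP secretion from SH-SY5Y cells; compounds given 16 h beforehand were scored by lowered coelenterazine luminescence after 4 h challenge.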
# [8] = COV-362 Cancer Cell Toxicity qHTS against the NCATS CANVASS Library (AID 1347352); note: series mostly up to about 38 µM
# Outline: as §2
# [9] = KB-3-1 Cancer Cell Toxicity qHTS against the NCATS CANVASS Library (AID 1347366); note: nearly all actives have a fitted effect of over 75% in size; note: potency is the fitted concentration of half-maximal effect; for activity change, negative = cytotoxicity: series mostly up to about 46 µM
# Outline: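 Luminescence from CellTiter-Glo (10 min, room temperature) measured KB-3-1 viability after 72 hr compound exposure at 37C. Cells were seeded at 500/well and tested in an 11-point series.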
# [10] = target: Cytochrome P450 3A4 (Homo sapiens) (UniProt P08684); experiment: qHTS Assay for Activators of Cytochrome P450 3A4 (AID 885); note: nearly all actives have a fitted effect of over 65% in size
# Cytochrome P450 3A4 (Homo sapiens), sequence (P08684 whole entry, looked up): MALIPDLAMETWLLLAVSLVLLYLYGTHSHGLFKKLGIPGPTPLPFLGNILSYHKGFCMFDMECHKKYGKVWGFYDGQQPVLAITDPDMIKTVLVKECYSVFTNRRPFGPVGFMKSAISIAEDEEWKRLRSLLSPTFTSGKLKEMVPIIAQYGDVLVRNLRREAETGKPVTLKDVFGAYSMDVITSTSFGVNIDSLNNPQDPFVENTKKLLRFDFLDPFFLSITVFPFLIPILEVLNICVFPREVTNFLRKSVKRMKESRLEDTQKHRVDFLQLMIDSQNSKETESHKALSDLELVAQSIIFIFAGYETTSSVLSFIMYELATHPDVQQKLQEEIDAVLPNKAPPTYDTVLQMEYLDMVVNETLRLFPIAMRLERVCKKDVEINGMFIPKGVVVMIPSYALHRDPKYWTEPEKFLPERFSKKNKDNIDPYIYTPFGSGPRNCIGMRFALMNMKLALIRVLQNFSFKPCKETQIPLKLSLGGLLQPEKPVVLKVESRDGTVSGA
# Outline: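 Human CYP3A4 dealkylates Luciferin-PPXE to luciferin, which luciferase detection converts to light. Substrate was at its KM (25uM), buffer 200mM KPO4, reaction 60 min at RT.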
# [11] = Confirmatory screen NINDS Rhodamine qHTS for Zika virus inhibitors (AID 1347161); note: potency is the fitted concentration of half-maximal effect; nearly all actives have a fitted effect of over 60% in size
# Outline: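 Purified linked NS2B-NS3 protease (NS2B hydrophilic domain joined to NS3 protease by flexible linker), 25 nM in 10 mM Tris-HCl pH 8.0, 0.01% Tween 20. Compounds titrated, 15 min preincubation at room temperature; 1.5 microM Rhodamine110 substrate, FITC fluorescence change over 15 min.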
# [12] = system: Zika virus NS2B-NS3 protease (linked construct); experiment: 384 well plate NINDS Rhodamine confirmatory qHTS for Zika virus inhibitors (AID 1347164);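 note: fluorescence from protease cleavage of Ac-LKRR-rhodamine 110 substrate; potency is the fitted concentration of half-maximal effect; nearly all actives have a fitted effect of over 65% in size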
# Outline: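 Enzyme (final 5/30/60 nM) + cpd (DMSO), ~15 min; add Ac-LKRR-Rd 10 microM final; 25 min RT, dark; FI ex 485/em 538; normalized to no-enzyme, no-inhibitor ctrls; aprotinin intraplate ctrl.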
structure (smiles),measurement,setting,value
COC12OC1(C13OC1(OC)C(=O)c1cc4cc(C)oc(=O)c4c(O)c1C3O)C(O)c1c(cc3cc(C)oc(=O)c3c1O)C2=O (stereo not drawn),Potency,[1],inactive
same,Potency,[2],inactive
same,Potency,[3],inactive
same,Potency,[4],inactive
CC(C)=CC[C@H]1C[C@@]2(CC=C(C)C)C(=O)[C@](CC=C(C)C)(C(=O)C(C(=O)c3ccccc3)=C2O)C1(C)C,Potency,[5],6.68 µM (active)
same,Potency,[1],8.38 µM (active)
same,Potency,[2],13.3 µM (active)
same,outcome,[6],inactive
same,Potency,[7],30.5 µM (active)
C[C@H]1C=C[C@H]2CCCC[C@@H]2[C@H]1C(=O)[C@H]1CC2=C(C(=O)O)CCN2C1=O,Potency,[1],inactive
same,Potency,[2],inactive
same,Potency,[8],inactive
same,Potency,[3],inactive
same,Potency,[9],inactive
same,outcome,[6],inactive
same,Potency,[7],19.3 µM (active)
COc1cc(C2OCC3C(c4ccc(O)c(OC)c4)OCC23)ccc1O (stereo not drawn),"activity change, negative = cytotoxicity",[1],-13.2% [at 7.64 µM]
same,"activity change, negative = cytotoxicity",[2],-5.51% [at 7.64 µM]
same,"activity change, negative = cytotoxicity",[8],-3.45% [at 7.64 µM]
same,outcome,[6],inactive [at 9.19 µM]
CC(C)C[C@@H]1c2c(O)c(C=O)c(O)c(C=O)c2O[C@]2(C)C=C[C@@H](C(C)C)C[C@H]12,Potency,[5],inactive
same,Potency,[2],inactive
same,Potency,[3],inactive
same,Potency,[9],inactive
same,Potency,[4],inactive
CCC(=O)CCCCC[C@@H]1NC(=O)[C@H]2CCCCN2C(=O)[C@H](C(C)C)NC(=O)[C@H](Cc2cn(OC)c3ccccc23)NC1=O,Potency,[5],2.98 µM (active)
same,Potency,[1],7.47 µM (active)
same,Potency,[2],4.21 µM (active)
same,Potency,[9],7.43 µM (active)
O[C@H]1c2ccccc2-c2c3c(cc4c2[C@@H]1NCC4)OCO3,Potency,[5],18.8 µM (active)
same,Potency,[4],24.3 µM (active)
Cc1occ2c1C(=O)c1c(cc(O)c(O)c1O)C2=O,outcome,[6],inactive
same,Potency,[4],inactive
C/C=C(/C)c1c(Cl)c(O)c(C)c2c1Oc1c(Cl)c(O)c(Cl)c(C)c1C(=O)O2,Potency,[2],inactive
same,Potency,[3],inactive
same,Potency,[9],inactive
same,Potency,[4],inactive
same,Potency,[7],inactive
C/C=C(/C)c1c(Cl)c(OC)c(C)c2c1Oc1c(Cl)c(O)c(Cl)c(C)c1C(=O)O2,Potency,[5],13.3 µM (active)
same,Potency,[8],inactive
same,Potency,[3],inactive
same,Potency,[9],inactive
same,Potency,[4],inactive
same,Potency,[7],inactive
COc1cc(O)c(C(=O)[C@@H]2[C@H](CC=C(C)C)C(C)=CC[C@H]2c2ccccc2)c(O)c1,Potency,[5],13.3 µM (active)
same,Potency,[1],13.3 µM (active)
same,Potency,[2],9.43 µM (active)
same,Potency,[9],20.9 µM (active)
O=c1cc(-c2ccc(O)c(O)c2)oc2cc(O[C@@H]3O[C@H](CO)[C@@H](O)[C@H](O)[C@H]3O)cc(O)c12,Potency,[1],1.18 µM (active)
same,outcome,[6],inactive
same,Potency,[4],inactive
same,Potency,[7],38.4 µM (active)
CC(=O)Oc1cc2c(c(OC(C)=O)c1C1CCc3cc(Cl)c(Cl)n31)C(=O)n1c-2cc(Cl)c1Cl (stereo not drawn),Potency,[5],10.6 µM (active)
same,Potency,[1],3.34 µM (active)
same,Potency,[2],6.68 µM (active)
same,Potency,[3],16.6 µM (active)
same,Potency,[9],23.5 µM (active)
CC(=O)O[C@H]1c2ccccc2-c2c3c(cc4c2[C@@H]1N(C(C)=O)CC4)OCO3,Potency,[8],inactive
same,Potency,[9],inactive
same,Potency,[4],inactive
same,Potency,[7],34.3 µM (active)
COC(=O)[C@]1([C@H]2CCC(=O)O2)CC(=O)c2c(O)cc(C)cc2O1,Potency,[5],inactive
same,Potency,[1],inactive
same,Potency,[2],inactive
same,Potency,[8],inactive
same,Potency,[3],inactive
same,Potency,[9],inactive
same,outcome,[6],inactive
same,Potency,[4],inactive
same,Potency,[7],inactive
CO[C@H]1/C=C/CCCCC(=O)O[C@@H](/C(C)=C/[C@H](C)C(=O)C[C@H](O)CC2CC(=O)NC(=O)C2)[C@@H](C)C1,Potency,[3],14.8 µM (active)
same,Potency,[4],inactive
CC(C)=CCc1c2c(c3occ(-c4ccc(O)c(O)c4)c(=O)c3c1O)C=CC(C)(C)O2,Potency,[10],inactive
same,Potency,[11],12.4 µM (active)
same,Potency,[12],7.94 µM (active)
O=Cc1ccc2n1C[C@]1(C[C@H](O)[C@@H](CO)O1)OC2,Potency,[5],inactive
same,Potency,[1],inactive
same,Potency,[2],inactive
same,Potency,[8],inactive
same,Potency,[3],inactive
same,Potency,[9],inactive
same,outcome,[6],inactive
same,Potency,[4],inactive
